According to PubChem BioAssay:
Values without a mark were called inactive. The rule behind the calls is not given here.

Molecular target: Pantothenate synthetase (Mycobacterium tuberculosis (strain ATCC 25618 / H37Rv)) (UniProt P9WIL5)
Test: Recombinant Mtb pantothenate synthetase (PanC) inhibitors, coupled enzyme, confirmatory (AID 375);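 note: 0% = full reaction with vehicle and 100% = no enzyme background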
Settings: coupled enzyme assay; at 10 µM, active compounds read high

Pantothenate synthetase (Mycobacterium tuberculosis (strain ATCC 25618 / H37Rv)), sequence (P9WIL5 whole entry, looked up): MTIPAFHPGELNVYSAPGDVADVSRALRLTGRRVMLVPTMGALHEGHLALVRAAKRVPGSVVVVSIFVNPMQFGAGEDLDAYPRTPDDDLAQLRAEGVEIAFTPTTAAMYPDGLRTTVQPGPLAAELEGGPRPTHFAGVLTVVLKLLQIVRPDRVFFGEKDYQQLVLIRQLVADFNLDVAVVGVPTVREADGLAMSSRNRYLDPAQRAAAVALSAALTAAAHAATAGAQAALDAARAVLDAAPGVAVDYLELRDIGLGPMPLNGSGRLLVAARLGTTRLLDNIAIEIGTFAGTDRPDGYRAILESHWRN

Compound	inhibition
CCC1Oc2ccc(C)cc2N(CC(=O)N(Cc2cccnc2)Cc2ccc(C)o2)C1=O (stereo not given)	4%
O=C(Cn1cnc2c(cnn2-c2ccccc2)c1=O)NCCc1ccccc1	0%
Cc1cccc(NC(=O)c2ccc3ccccc3n2)n1	0%
O=C(NCc1cccs1)c1cc2c(s1)CCCC2	0%
CNS(=O)(=O)c1cccc(C(=O)OCC(=O)c2cc(C)n(-c3ccc4c(c3)OCO4)c2C)c1	0%
CC(=O)N(c1ccc(Br)cc1)C1C=CS(=O)(=O)C1 (stereo not given)	2%
CC1(C)CC(=O)C=C(NC2CCS(=O)(=O)C2)C1 (stereo not given)	0%
Cc1ccc2c(c1)N(CC(=O)Nc1ccc3c(c1)OCCO3)C(=O)CO2	0%
Cc1ccc(OCCC(=O)OCC(=O)C(C)(C)C)cc1	8%
Cc1nc2sc(C(c3cccc(F)c3)N3CCN(C(=O)c4ccco4)CC3)c(O)n2n1 (stereo not given)	0%
COC(=O)C1C(=O)C2=C(CC1C)NC(=O)CC2c1ccccc1 (stereo not given)	0%
COc1ccc2c(c1)CCc1c(C(=O)N3CC4(C)CC3CC(C)(C)C4)noc1-2 (stereo not given)	0%
COC(C)(C)c1cc(C(C)(C)C)nc(N)n1	0%
CCC(=O)N[C@@H]1CC(C(C)(C)NC(=O)CC)CC=C1C (stereo not given in full)	6%
O=C(O)C1CCCN1S(=O)(=O)c1ccc2ccccc2c1 (stereo not given)	3%
CCOC(=O)c1cnc(-n2nc(C)cc2C)nc1NC(C)c1ccccc1 (stereo not given)	0%
Fc1ccc(C(c2ccc(F)cc2)N2CCN(C/C=C/c3ccccc3)CC2)cc1	0%
COc1ccc(C(c2nnnn2C2CCCC2)N2CCN(C3CCCC3)CC2)cc1OC (stereo not given)	4%
Cc1ccc(C(=O)Nc2ccc(Cl)cn2)cc1S(=O)(=O)N1CCOCC1	0%
O=S(=O)(Nc1nc2ccccc2nc1NCc1ccco1)c1ccc(Cl)cc1	0%

Compound	inhibition
CC(C)(C)n1ncc2c(=O)n(CC(=O)c3ccccc3)cnc21	0%
CCn1cc(C(=O)NCCCOC)c(=O)c2cc(S(=O)(=O)N(C)C3CCCCC3)ccc21	2%
CC(C)(C)OC(=O)N1CCOCCOCCN(C(=O)OC(C)(C)C)CCOCCOCC1	0%
O=C(CSc1nnc2ncccn12)N1CCCCCC1	0%
O=C(CN1CCC(c2nc3ccccc3s2)CC1)NCc1cccs1	3%
CCOc1cc(-c2nc3ccccn3c2NCC2CCCO2)ccc1O (stereo not given)	0%
COc1ccccc1N1CCN(C(=O)C(Cc2ccccc2)NC(=O)C2CCCCC2)CC1 (stereo not given)	5%
CSc1ccc(Cn2nnc(C(=O)NCc3ccccc3)c2N)cc1	0%
Cc1cc(NC(=O)C(C)(C)C)no1	0%
Cc1cccc(N(CC(=O)Nc2ccc(CC#N)cc2)S(C)(=O)=O)c1	2%
Cc1cccc(NC2SC(=O)N(c3ccccc3)C2=O)c1 (stereo not given)	0%
COc1cccc(/C=N/n2c(C)nc3ccccc32)c1OC	0%
O=C(CSc1nc2ccccc2o1)N1CCN(C(=O)c2ccco2)CC1	0%
Cn1c(=O)n(CCN2CCOCC2)c(=O)c2c1nc1n2CCN1c1ccccc1	2%
Cc1c(C(=O)NC2CCCc3ccccc32)oc2ccc(S(=O)(=O)N3CCOCC3)cc12 (stereo not given)	6%
COc1ccc(S(=O)(=O)Nc2cccc(C)n2)c2ccccc12	2%
O=C(NCCCCNC(=O)c1c(F)c(F)c(F)c(F)c1F)c1c(F)c(F)c(F)c(F)c1F	0%
Cc1cc(C)cc(N(CC(=O)Nc2cccc(C)n2)S(=O)(=O)c2c(C)noc2C)c1	0%
COC(=O)c1ccc(C2NC(C(=O)O)CS2)cc1 (stereo not given)	0%
CCOc1ccc(Oc2nc(Nc3ccc(C)cc3)nc(N(C)C)n2)nn1	0%
